The nature of test [1]: qHTS assay to identify small molecule antagonists of the estrogen receptor alpha (ER-alpha) signaling pathway using the BG1 cell line in the presence of 0.1 nM 17-beta-estradiol - cell viability counter screen (AID 1259241). Further: nearly all actives have a fitted effect of over 40% in size. In outline: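 Viability in VM7Luc4E2 cells after 22 hr compound exposure under 0.1 nM 17beta-estradiol stimulation, by CellTiter-Fluor.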
A general note: Quantitative high-throughput screening tests each substance at several concentrations.

Test [2] can be described thus: qHTS assay to identify small molecule antagonists of the androgen receptor (AR) signaling pathway using the MDA cell line in the presence of 0.5 nM R1881 - cell viability counter screen (AID 1259242). Further: nearly all actives have a fitted effect of over 45% in size. In outline:
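R1881 at 0.5 nM final stimulated MDA-kb2 cells during 16 hr compound treatment at 37C. Cytotoxicity read: CellTiter-Fluor fluorescence after 30 min.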

A short description of test [3]: qHTS assay to identify small molecule phospholipidosis (PLD) inducers (AID 1259344; active means well fitted curve in the direction sought with a large enough effect; an effect the other way counts as inactive or inconclusive). In outline: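 Fluorescent phospholipid staining (LipidTOX Red) measured by automated microscopy in fixed HepG2 cells after 24 h treatment; nuclei counterstained with Hoechst 33342; amiodarone as reference inducer.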
Test [4] is described as follows: qHTS assay to identify small molecule HDAC inhibitors (AID 1259364).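 Further: wild-type HCT-116 cells with endogenous class I/II HDAC activity; top concentration of the series differs between compounds; nearly all actives have a fitted effect of over 45% in size.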 In outline: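 Relative class I and II HDAC activity is taken from the luminogenic signal in HCT-116 cells, with compound exposure 2 hr and reagent development 30 min at room temperature.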
Test [5] can be described thus: qHTS assay to identify small molecule HDAC inhibitors - cell viability counter screen (AID 1259365). Further: series mostly up to about 92 µM; nearly all actives have a fitted effect of over 50% in size. In outline:
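Cytotoxicity was gauged in wild-type HCT-116 cells after a brief 2hr treatment with DMSO-dissolved compounds at 37C and 5% CO2, using CellTiter-Glo luminescence developed for 30min at room temperature.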

A short description of test [6]: qHTS assay to identify small molecule antagonists of the sonic hedgehog signaling (Shh) pathway - cell viability counter screen (AID 1259367). Further: nearly all actives have a fitted effect of over 55% in size. In outline: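 Using CellTiter-Fluor, viability of Gli1-Luc reporter 3T3 cells is read by fluorescence in the wells used for the Shh luciferase assay. Treatment lasts 23 hr with conditioned medium, then reagent 1 hr at 37C.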

Test [7] is described as follows: qHTS assay to identify small molecule agonists of the sonic hedgehog signaling (Shh) pathway (AID 1259368; calls by dose curve;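 further: NIH/3T3-derived 3T3Gli1-Luc cells carrying a stable Gli1-driven firefly luciferase reporter; series mostly up to about 92 µM; nearly all actives have a fitted effect of over 15% in size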). Summed up:
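Mouse fibroblast (NIH/3T3) reporter cells with stably integrated Gli1-Luc were treated 24 hr with compound; firefly luciferase luminescence served as the read-out.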

A short description of test [8]: qHTS assay to identify small molecule agonists of the androgen receptor (AR) signaling pathway in the presence of an antagonist - cell viability counter screen (AID 1259379).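 Further: MDA-kb2 human breast cancer cells carrying an MMTV luciferase reporter; series mostly up to about 92 µM; nearly all actives have a fitted effect of over 25% in size.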 In outline:
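A CellTiter-Fluor read-out measured viability of MDA-kb2 reporter cells (MMTV promoter with AR and GR response elements). Treatment: nilutamide 3.0uM final with compounds at 15 concentrations, 16 hr, 37C, 0% CO2.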

Test [9] is described as follows: qHTS assay to identify small molecule agonists of the estrogen receptor beta (ER-beta) signaling pathway - cell viability counter screen (AID 1259380). Further: nearly all actives have a fitted effect of over 30% in size. Further: potency means the concentration at half of the fitted maximal effect. In outline:
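Cells used were ER-beta-UAS-bla HEK293T in medium with 2% charcoal-stripped FBS. They were treated for 16 hr at 37C. Viability came from CellTiter-Glo luminescence.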

For test [10], the target named is Androgen receptor (Homo sapiens) (UniProt P10275). The experiment in a line: qHTS assay to identify small molecule agonists of the androgen receptor (AR) signaling pathway in the presence of an antagonist (AID 1259381; calls by dose curve; further: nearly all actives have a fitted effect of over 15% in size). Summed up: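 Using human MDA-kb2 cells with an MMTV promoter–luciferase construct (AR and GR response elements), agonist activity is scored under 3.0uM nilutamide (final) co-treatment; 16hr incubation, 37C, luminescence readout via ONE-Glo.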
Androgen receptor (Homo sapiens), sequence (P10275 whole entry, looked up): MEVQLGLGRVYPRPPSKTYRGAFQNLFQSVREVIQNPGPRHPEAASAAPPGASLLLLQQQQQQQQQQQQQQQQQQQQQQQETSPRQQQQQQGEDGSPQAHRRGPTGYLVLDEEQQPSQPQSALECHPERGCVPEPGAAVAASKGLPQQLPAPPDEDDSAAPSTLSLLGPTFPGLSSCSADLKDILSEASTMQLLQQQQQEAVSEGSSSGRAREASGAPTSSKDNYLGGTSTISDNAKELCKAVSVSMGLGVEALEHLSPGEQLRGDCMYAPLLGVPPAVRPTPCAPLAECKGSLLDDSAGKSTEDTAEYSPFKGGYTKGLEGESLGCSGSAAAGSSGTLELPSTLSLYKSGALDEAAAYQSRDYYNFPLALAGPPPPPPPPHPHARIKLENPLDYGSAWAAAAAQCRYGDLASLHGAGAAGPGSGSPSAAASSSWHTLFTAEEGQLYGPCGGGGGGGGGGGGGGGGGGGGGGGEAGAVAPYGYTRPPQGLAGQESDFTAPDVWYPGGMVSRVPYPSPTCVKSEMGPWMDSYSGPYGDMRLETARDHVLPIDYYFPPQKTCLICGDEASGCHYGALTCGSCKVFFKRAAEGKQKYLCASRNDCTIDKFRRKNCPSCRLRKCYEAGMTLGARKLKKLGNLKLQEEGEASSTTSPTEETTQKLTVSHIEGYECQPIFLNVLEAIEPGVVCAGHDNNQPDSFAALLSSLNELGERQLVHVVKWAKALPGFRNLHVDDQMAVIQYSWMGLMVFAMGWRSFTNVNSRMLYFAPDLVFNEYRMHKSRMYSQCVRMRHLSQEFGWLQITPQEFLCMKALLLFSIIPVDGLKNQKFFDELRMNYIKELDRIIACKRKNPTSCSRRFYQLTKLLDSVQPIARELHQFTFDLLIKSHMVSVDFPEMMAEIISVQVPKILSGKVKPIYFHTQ

Test [11] is described as follows: qHTS assay to identify small molecule agonists or antagonists of the thyroid stimulating hormone receptor (TSHR) signaling pathway - wild type cell line counter screen (AID 1259384; calls by dose curve). Summed up:
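Counter screen in untransfected Hek293: compounds (15-point titration, triplicate) plus phosphodiesterase inhibitor Ro20-1724 added after 18 h plating; 30 min RT. Intracellular cAMP via competitive d2/cryptate immunoassay, 1 h incubation.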

Test [12] has as its target Thyrotropin receptor (Homo sapiens) (UniProt P16473). Description: qHTS assay to identify small molecule antagonists of the thyroid stimulating hormone receptor (TSHR) signaling pathway (AID 1259385; calls by dose curve; further: nearly all actives have a fitted effect of over 20% in size; further: potency means the concentration at half of the fitted maximal effect). In outline: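 Antagonist mode: compound-treated TSHR-expressing HEK293 cells were stimulated with 1.5 ng/mL TSH (final) in presence of Ro20-1724 for 30 min at RT. HTRF cAMP detection after 1 h; each compound tested at 15 concentrations, triplicate.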

The nature of test [13]: qHTS assay to identify small molecule agonists of the sonic hedgehog signaling (Shh) pathway - cell viability counter screen (AID 1259366). Further: nearly all actives have a fitted effect of over 50% in size. Summed up: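 Stable Gli1-Luc NIH/3T3 clone, 2,000 cells/well. Compound exposure 24hr at 37C. Read-out: CellTiter-Fluor fluorescence.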
Test [14] is described as follows: qHTS assay to identify small molecule antagonists of the sonic hedgehog signaling (Shh) pathway (AID 1259369; calls by dose curve; further: nearly all actives have a fitted effect of over 45% in size; further: potency means the concentration at half of the fitted maximal effect). In outline: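 Conditioned medium drives Shh signalling in 3T3Gli1-Luc cells; compounds in DMSO co-applied, 24hr at 37 C, then luciferase luminescence.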
The nature of test [15]: qHTS assay to identify small molecule antagonists of the estrogen receptor beta (ER-beta) signaling pathway - cell viability counter screen (AID 1259382). Further: nearly all actives have a fitted effect of over 55% in size. Further: potency means the concentration at half of the fitted maximal effect. In outline:
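Agonist-stimulated (1nM E2) ER-beta-UAS-bla HEK293T cells are incubated with library compounds for 16 hr at 37C. Cell viability is then assessed in the reporter-assay wells by adding CellTiter-Glo and reading luminescence after 30 min.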

Test [16] addresses Estrogen receptor beta (Homo sapiens) (UniProt Q92731). The experiment in a line: qHTS assay to identify small molecule agonists of the estrogen receptor beta (ER-beta) signaling pathway (AID 1259377; active means well fitted activation curve with a large enough effect in the signal ratio in the repeat runs, not every such curve was filed as active; the % refers to the signal ratio). Summed up:
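Measured by fluorescence intensity from a B/G FRET beta-lactamase substrate (2 h, room temperature) in ER-beta-UAS-bla HEK293T cells treated with DMSO-dissolved compounds for 16 hr at 37C and 5% CO2.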

Test [17] has the same target. The experiment in a line: qHTS assay to identify small molecule antagonists of the estrogen receptor beta (ER-beta) signaling pathway (AID 1259378; active means well fitted inhibition curve with a large enough effect in the signal ratio in the repeat runs, not every such curve was filed as active; the % refers to the signal ratio). In outline:
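Antagonist mode: compounds added to beta-lactamase reporter HEK293T ER-beta-UAS cells stimulated with E2 (1nM final), 16 hr at 37C. LiveBLAzer B/G FRET substrate, 2 hours room temperature, fluorescence read-out.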

Test [18] has as its target Estrogen receptor (Homo sapiens) (UniProt P03372). Description: qHTS assay to identify small molecule agonists of the estrogen receptor alpha (ER-alpha) signaling pathway in the presence of an antagonist (AID 1259383; calls by dose curve; further: top concentration of the series differs between compounds; nearly all actives have a fitted effect of over 15% in size). Summed up: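 Using VM7Luc4E2 cells seeded 24hr before treatment, antagonist ICI-182,780 (10.0nM final) was added, followed by compounds at 15 concentrations. Plates incubated 22hr; ONE-Glo luminescence quantified reporter activity.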

The target of test [19] is Androgen receptor (Homo sapiens) (UniProt P10275). Description: qHTS assay to identify small molecule antagonists of the androgen receptor (AR) signaling pathway using the MDA cell line in the presence of 0.5 nM R1881 (AID 1259243). Further: nearly all actives have a fitted effect of over 50% in size. In outline:
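We exposed MDA-kb2 cells to compounds under 0.5 nM R1881 stimulation for 16 hr at 37C and quantified MMTV-driven luciferase by luminescence.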

The target in test [20] is Estrogen receptor (Homo sapiens) (UniProt P03372). The experiment in a line: qHTS assay to identify small molecule antagonists of the estrogen receptor alpha (ER-alpha) signaling pathway using the BG1 cell line in the presence of 0.1 nM 17-beta-estradiol (AID 1259244). Further: nearly all actives have a fitted effect of over 50% in size. In outline:
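VM7Luc4E2; 4xERE-luciferase; 0.1 nM E2 final; 22 h co-incubation, 37C; ONE-Glo luminescence after 30 min at room temperature.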

Values without a mark were called inactive. Inconclusive results are not listed. Active and inactive are the calls of the source. Unless noted, the call rests on the fitted dose curve; in most records, active means well fitted curve in the direction sought with a large enough effect in the repeat runs; inconclusive means weak or mixed curves; inactive means no such curve, though single readings can be large; an effect the other way counts as inactive or inconclusive.

Estrogen receptor beta (Homo sapiens), sequence (Q92731 whole entry, looked up): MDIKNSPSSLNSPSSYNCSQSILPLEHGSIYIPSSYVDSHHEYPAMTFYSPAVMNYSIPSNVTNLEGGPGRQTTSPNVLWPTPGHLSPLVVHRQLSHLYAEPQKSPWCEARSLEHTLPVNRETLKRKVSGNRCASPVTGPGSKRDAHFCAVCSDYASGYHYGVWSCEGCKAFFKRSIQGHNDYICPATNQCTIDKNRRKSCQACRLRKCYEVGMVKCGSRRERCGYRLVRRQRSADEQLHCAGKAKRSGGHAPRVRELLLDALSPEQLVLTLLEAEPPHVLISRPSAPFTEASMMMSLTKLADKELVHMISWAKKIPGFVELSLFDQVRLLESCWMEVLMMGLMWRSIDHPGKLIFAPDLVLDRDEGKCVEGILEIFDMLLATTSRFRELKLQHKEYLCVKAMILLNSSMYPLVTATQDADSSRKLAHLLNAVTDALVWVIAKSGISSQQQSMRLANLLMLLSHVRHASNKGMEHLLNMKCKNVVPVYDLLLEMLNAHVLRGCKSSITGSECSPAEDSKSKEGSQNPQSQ
Thyrotropin receptor (Homo sapiens), sequence (P16473 whole entry, looked up): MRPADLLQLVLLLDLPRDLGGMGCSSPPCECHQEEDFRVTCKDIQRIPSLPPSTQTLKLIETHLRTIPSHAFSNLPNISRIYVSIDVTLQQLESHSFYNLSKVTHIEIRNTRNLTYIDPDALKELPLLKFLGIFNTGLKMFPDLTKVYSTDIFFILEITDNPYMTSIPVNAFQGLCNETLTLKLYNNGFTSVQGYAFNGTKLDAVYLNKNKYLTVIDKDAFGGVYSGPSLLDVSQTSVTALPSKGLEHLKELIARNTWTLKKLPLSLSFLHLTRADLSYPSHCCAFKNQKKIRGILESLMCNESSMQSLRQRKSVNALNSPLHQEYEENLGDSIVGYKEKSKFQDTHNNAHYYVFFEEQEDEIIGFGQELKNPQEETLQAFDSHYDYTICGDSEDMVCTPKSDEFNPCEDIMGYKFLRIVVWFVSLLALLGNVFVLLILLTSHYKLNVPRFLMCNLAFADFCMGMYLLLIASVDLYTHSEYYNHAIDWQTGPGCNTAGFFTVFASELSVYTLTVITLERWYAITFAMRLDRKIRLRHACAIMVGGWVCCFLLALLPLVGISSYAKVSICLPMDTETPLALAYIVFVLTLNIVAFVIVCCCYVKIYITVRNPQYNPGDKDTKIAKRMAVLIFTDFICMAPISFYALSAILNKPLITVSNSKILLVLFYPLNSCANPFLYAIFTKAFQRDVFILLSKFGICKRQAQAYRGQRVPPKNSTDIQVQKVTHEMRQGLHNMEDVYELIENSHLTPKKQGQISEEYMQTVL
Estrogen receptor (Homo sapiens), sequence (P03372 whole entry, looked up): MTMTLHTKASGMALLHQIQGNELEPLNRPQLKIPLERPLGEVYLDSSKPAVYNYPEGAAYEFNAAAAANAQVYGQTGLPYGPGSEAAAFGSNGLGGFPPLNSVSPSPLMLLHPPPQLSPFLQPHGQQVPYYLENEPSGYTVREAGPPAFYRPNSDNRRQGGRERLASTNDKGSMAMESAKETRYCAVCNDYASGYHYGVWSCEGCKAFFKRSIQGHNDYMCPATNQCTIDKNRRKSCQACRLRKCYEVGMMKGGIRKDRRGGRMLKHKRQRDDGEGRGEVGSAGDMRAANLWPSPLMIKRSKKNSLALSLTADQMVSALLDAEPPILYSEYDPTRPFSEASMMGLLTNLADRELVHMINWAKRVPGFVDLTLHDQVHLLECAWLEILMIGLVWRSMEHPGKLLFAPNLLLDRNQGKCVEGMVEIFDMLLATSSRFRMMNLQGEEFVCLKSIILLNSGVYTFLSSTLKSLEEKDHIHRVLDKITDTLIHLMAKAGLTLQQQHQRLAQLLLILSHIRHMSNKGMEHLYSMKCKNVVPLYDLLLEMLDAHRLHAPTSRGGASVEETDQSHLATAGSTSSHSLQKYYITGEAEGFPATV

In the case of `CN(C)CC/C=C1\c2ccccc2COc2ccccc21`, the Potency result in test [1], in [2], in [3], in test [4], in [6] and in [8] was “inactive” throughout. Moreover, the Potency entry in [10] and in test [11] was “inactive” each time. Moreover, the compound was classed as inactive in test [5] and in [7]. The Potency is 26.6 µM (active) in [9] and 29.8 µM (active) in [12].
Take `COc1ccc([C@@H]2Sc3ccccc3N(CCN(C)C)C(=O)[C@@H]2OC(C)=O)cc1`: the Potency entry in test [1], in test [2], in test [3], in test [13], in [6] and in test [14] was “inactive” throughout. In addition, the Potency result in test [8] and in test [12] was “inactive” throughout. Moreover, the result in [5] was inactive. Moreover, the Potency in [9] was 15 µM (active); in test [15] it was 21.1 µM (active).
With `CCN(CC)C(C)=O`, the Potency result in test [1], in test [2], in [4], in test [13], in test [6] and in [14] was “inactive” in each case. Moreover, the Potency entry in test [16], in test [17], in test [8], in test [9], in test [15] and in test [12] was “inactive” throughout. The outcome in test [5] and in test [7] was inactive.
As for `CN1CCC(=C2c3ccccc3CCc3sccc32)CC1`, the Potency entry in test [1], in test [2], in test [4], in test [13], in [6] and in test [16] was “inactive” each time. Further, the Potency result in test [18] and in test [12] was “inactive” each time. Also, the result in [5] and in [7] was inactive. Also, the Potency in test [14] is 2.98 µM (active); in test [9], 26.6 µM (active); in [15], 21.1 µM (active).
As for `O=S1(=O)N=C(O)c2ccccc21`, the Potency result in test [1], in test [2], in test [4], in test [13], in [6] and in test [14] was “inactive” each time. The Potency result in [8], in test [9], in test [15], in test [11] and in test [12] was “inactive” in each case. In test [5], the compound was called inactive.
As to `C=C(C)C(=O)OC(C)C`, the Potency result in test [1], in [19], in test [20], in test [4], in test [13] and in test [6] was “inactive” each time. Moreover, the Potency result in test [14], in test [17], in test [8], in test [9], in test [10] and in test [18] was “inactive” throughout. The Potency result in [11] and in [12] was “inactive” each time. For the same compound, in test [5], the result was inactive.
With `O=C(/C=C/c1ccc(O)c(O)c1)O[C@@H]1C[C@](O)(C(=O)O)C[C@@H](O)[C@H]1O`, the Potency entry in test [1], in [2], in test [4], in test [13], in [6] and in [14] was “inactive” in each case. Besides, the Potency result in test [16], in [17], in test [8] and in test [9] was “inactive” throughout. For the same compound, the outcome in [5] and in [7] was inactive.
For `CCCCCCOC(=O)CCC`, the Potency entry in [1], in test [2], in [4], in test [13], in [6] and in [14] was “inactive” in each case. In addition, the Potency result in [16], in test [17], in test [8], in test [9], in test [15] and in test [11] was “inactive” in each case. In test [12], the Potency entry was “inactive”. The call in [5] and in test [7] was inactive.
For the compound `CC(C)CCCCCCOC(=O)c1ccc(C(=O)OCCCCCCC(C)C)c(C(=O)OCCCCCCC(C)C)c1`, the Potency result in test [1], in test [2], in [4], in test [13], in [6] and in [14] was “inactive” in each case. For the same compound, the Potency result in test [16], in test [17], in [8], in test [9], in [11] and in test [12] was “inactive” throughout. Also, the compound was classed as inactive in test [7].

The values are drawn from PubChem BioAssay (Tox21).
